From the supplement of paper PMC13380429

Tests used:
[1] = system: Vero E6 infected with SARS-CoV-2; assay: morphology score (similarity to uninfected cells); higher = more like uninfected cells; conditions: 24 h
[2] = system: Vero E6 infected with SARS-CoV-2; assay: SARS-CoV-2 infection rate relative to infected DMSO; higher = more infection, active = 60 or less; conditions: 24 h

SMILES	morphology score [1]	SARS-CoV-2 infection rate [2]
CC(C)[C@H](NS(=O)(=O)c1ccc(-c2ccc(Br)cc2)cc1)C(=O)O (10 µM)	-0.0577	107% (inactive)
Cc1c(-c2ccccc2)oc2c(C(=O)OCCN3CCCCC3)cccc2c1=O [flavoxate] (10 µM)	0.4	88% (inactive)
CC[C@]12CCCN3CCc4c(n(c5ccccc45)[C@@](O)(C(=O)OC)C1)[C@@H]32 [vincamine] (10 µM)	0.0512	99% (inactive)
O=C(O)[C@H]1CCCN(CCC=C(c2ccccc2)c2ccccc2)C1 (racemic) (10 µM)	0.0757	88.5% (inactive)
CC(C)(O)[C@@H]1[C@H]2OC(=O)[C@@H]1[C@]1(O)C[C@H]3O[C@]34C(=O)O[C@H]2[C@]14C [picrotin] (10 µM)	0.0343	111% (inactive)
NC(=O)C1=CN([C@@H]2O[C@H](COP(=O)(O)OP(=O)(O)OC[C@H]3O[C@@H](n4cnc5c(N)ncnc54)[C@H](OP(=O)(O)O)[C@@H]3O)[C@@H](O)[C@H]2O)C=CC1 (10 µM)	-0.0816	106% (inactive)
Cc1nnc2n1-c1sc(CCC(=O)N3CCOCC3)cc1C(c1ccccc1Cl)=NC2 [apafant] (10 µM)	-0.0825	112% (inactive)
COc1ccccc1N1CCN(CCCCN2C(=O)c3ccccc3C2=O)CC1 (10 µM)	0.185	99% (inactive)
NCCC(Oc1ccc(C(F)(F)F)cc1)c1ccccc1 (stereo not drawn) [norfluoxetine] (10 µM)	0.568	59% (active)
CCOc1ccc(S(=O)(=O)O)c2cccnc12 [actinoquinol] (10 µM)	0.0631	112% (inactive)
CCc1nc(N)nc(N)c1-c1ccc(Cl)cc1 [pyrimethamine] (0.833333 µM)	-0.0159	115% (inactive)
O=C(O)COc1nn(Cc2ccccc2)c2ccccc12 [bendazac] (10 µM)	-0.0178	102% (inactive)
COc1ccc(-c2cc3nccn3c(Nc3ncccc3C(N)=O)n2)cc1OC (0.833333 µM)	0.46	27% (active)
O=C1NC(=O)/C(=C/c2ccc3nccc(-c4ccncc4)c3c2)S1 (0.833333 µM)	0.151	108% (inactive)
O=C(OCC(COC(=O)c1cccnc1)(COC(=O)c1cccnc1)COC(=O)c1cccnc1)c1cccnc1 [niceritrol] (0.833333 µM)	0.129	96.5% (inactive)
CCc1cc(C(N)=S)ccn1 [ethionamide] (10 µM)	0.155	102% (inactive)
CC[C@H](C)[C@@H]([C@@H](CC(=O)N1CCC[C@H]1[C@H](OC)[C@@H](C)C(=O)N[C@@H](Cc1ccccc1)c1nccs1)OC)N(C)C(=O)[C@@H](NC(=O)[C@H](C(C)C)N(C)C)C(C)C [dolastatin-10] (0.833333 µM)	0.0156	106% (inactive)

SMILES	morphology score [1]	SARS-CoV-2 infection rate [2]
Cc1cc(=O)n(-c2ccccc2)n1C [phenazone] (10 µM)	-0.0495	108% (inactive)
CN(C)Cc1ccc(-c2nc3cccc4c3n2CCNC4=O)cc1 (10 µM)	0.092	97.5% (inactive)
C[C@@H]1C/C=C/C=C/C=C/C=C/[C@H](O[C@@H]2O[C@H](C)[C@@H](O)[C@H](N)[C@@H]2O)C[C@@H]2O[C@](O)(C[C@@H](O)C[C@H]3O[C@@H]3/C=C/C(=O)O1)C[C@H](O)[C@H]2C(=O)O [natamycin] (10 µM)	0.0781	108% (inactive)
CC1=CC(=O)c2ccccc2C1=O [menadione] (10 µM)	0.144	91% (inactive)
CCCCCC(=O)O[C@]1(C(C)=O)CC[C@H]2[C@@H]3CCC4=CC(=O)CC[C@]4(C)[C@H]3CC[C@@]21C [17-hydroxyprogesterone-caproate] (10 µM)	0.523	85.5% (inactive)
CCCCCCCC/C=C\CCCCCCCC(N)=O [oleamide] (10 µM)	0.242	94.5% (inactive)
Fc1ccc(Cl)cc1-c1nc(Nc2ccncc2)c2nccnc2n1 (10 µM)	0.0882	101% (inactive)
CN1C2CCCC1CC(NC(=O)c1nn(C)c3ccccc13)C2 (stereo not drawn) [granisetron] (10 µM)	-0.16	98.5% (inactive)
CNC(C)(C)Cc1ccccc1 [mephentermine] (10 µM)	-0.196	117% (inactive)
N[C@@H](Cn1oc(=O)[nH]c1=O)C(=O)O [L-quisqualic-acid] (10 µM)	0.0395	106% (inactive)
CC(C)N1CCN(c2ccc(OCC3COC(Cn4cncn4)(c4ccc(Cl)cc4Cl)O3)cc2)CC1 (stereo not drawn) [terconazole] (0.833333 µM)	-0.0821	106% (inactive)
C[C@@H]([C@H](O)c1ccc(O)cc1)N1CCC(Cc2ccccc2)CC1 (racemic) [ifenprodil] (10 µM)	0.0632	100% (inactive)
COc1ccc2c(C(=S)N(C)CC(=O)O)cccc2c1C(F)(F)F [tolrestat] (10 µM)	-0.0111	108% (inactive)
CCCCNc1cc(C(=O)O)cc(S(N)(=O)=O)c1Oc1ccccc1 [bumetanide] (10 µM)	0.0462	102% (inactive)
Cc1cccc(-c2[nH]c(CNc3ccccc3F)nc2-c2ccc3ncnn3c2)n1 (10 µM)	0.295	109% (inactive)
CN(C)CCOc1ccc(-c2nc(-c3ccncc3)c(-c3ccc4c(c3)CC/C4=N\O)[nH]2)cc1 (10 µM)	-0.0571	96% (inactive)
CCN(CC)CCOc1ccc2c(c1)C(=O)c1cc(OCCN(CC)CC)ccc1-2 [tilorone] (0.833333 µM)	0.187	105% (inactive)
